D1 potentiator: human D1 dopamine receptor positive modulation | P21728 | 360,000 tested, 0.036% active | potentiation, % at 10 µM | HEK293 TREx D1 cells, calcium flux, dopamine EC20 potentiation; in the data active = potentiation above about 30%
DRD3 agonist: agonists of human D3 dopamine receptor; D3R DiscoveRx beta-arrestin cells, luminescence, 90 min; AID 652048; P35462; max activation, %; 410,000 tested, 0.58% active; in the data active = max activation above about 30%
Target sequence (P35462 whole entry, looked up): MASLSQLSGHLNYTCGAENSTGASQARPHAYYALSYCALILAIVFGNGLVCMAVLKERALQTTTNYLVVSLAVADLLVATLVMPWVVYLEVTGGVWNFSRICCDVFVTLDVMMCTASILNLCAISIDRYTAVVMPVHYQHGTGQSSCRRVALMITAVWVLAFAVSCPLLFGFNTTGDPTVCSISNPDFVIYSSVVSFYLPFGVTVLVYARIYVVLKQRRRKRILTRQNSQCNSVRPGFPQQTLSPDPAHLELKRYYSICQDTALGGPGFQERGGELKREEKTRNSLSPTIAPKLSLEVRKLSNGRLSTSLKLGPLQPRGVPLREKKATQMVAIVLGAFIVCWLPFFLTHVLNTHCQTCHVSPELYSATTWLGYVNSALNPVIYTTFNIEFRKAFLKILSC
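Agonist-mode cell screen: cells plated at 1500/well and incubated overnight at 37 °C, then exposed to library compounds for 90 min at 37 °C. Detection reagent was added for 30–60 min at room temperature, and luminescence was read.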
D1 antagonist: human D1 dopamine receptor antagonism; P21728; HEK293 TREx D1 cells, calcium flux, dopamine EC80; active compounds read low; activity change, negative = inhibition, % at 10 µM; 360,000 tested, 3.2% active; AID 504652; in the data active = activity change below about -30%
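Using tetracycline-induced force-coupled D1 Hek293 cells and a calcium dye, signals were followed for 180 s after compound, then for 180 s after EC80 dopamine, to detect inhibitors.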
D3 antag: D3 dopamine receptor (human) antagonism | AID 652054 | 360,000 tested, 2.5% active | P35462 | max response, negative = inhibition, % | D3R cells, DiscoveRx beta-arrestin luminescence, antagonist mode; active compounds read low; in the data active = max response below about -50%; inconclusive = no clear call, values can overlap the other calls
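Cells plated overnight at 1500 cells/well, then exposed to library compounds with dopamine controls for 90 minutes at 37 degrees C. DiscoveRx reagent added for 30–60 minutes at room temperature; luminescence read, quantitative HTS format.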
D1 agonist: agonists of human D1 dopamine receptor; P21728; HEK293 T-REx D1 cells, calcium flux, agonist mode; activation, % at 2 µM; 360,000 tested, 1% active; AID 504660; in the data active = activation above about 30%
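Inducible HEK293 T-REx D1 cells, force-coupled to calcium signalling, were plated at 4000 cells/well with tetracycline and held overnight at 30 C. After no-wash calcium dye loading, compound-evoked calcium rise over 180 s flagged agonists.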
Large screens that a line does not name were inactive; ! = repeats disagree. The list is not random: actives were taken first. Their share in the collection is about 6%.

COc1ccc(/C=C/c2nc(C#N)c(NCc3ccc(C)cc3)o2)cc1OC	none (no result: D3 antag)
Cc1ccc(S(=O)(=O)c2nnn3c2nc(Nc2ccc(C(C)C)cc2)c2sccc23)cc1C	none (no result: D3 antag)
Cc1nc2nc(C)c(CCC(=O)NC(C)c3ccc4c(c3)OCCO4)c(C)n2n1 (stereo unspecified)	D1 antagonist -47.6
CCN1CCN(Cc2c(C)[nH]c3ccc(OC)cc3c2=O)CC1	D3 antag -53.1
COc1ccc(NC(=O)CC2C(=O)N(c3ccc(C)cc3)C(=O)N2CCc2ccccc2)cc1 (stereo unspecified)	D1 antagonist -37 (no result: D3 antag)
CC(Cc1cccnc1)NC(=O)c1cc(COc2c(F)cccc2F)on1 (stereo unspecified)	none
O=C(Cn1c(-c2cccs2)cc2cc(Cl)ccc21)N1CCN(c2ccccc2)CC1	none (no result: D3 antag)
COc1ccc(NC(=O)c2cc(S(=O)(=O)N3CCCCC3)cn2C)cc1Cl	DRD3 agonist 49 (no result: D3 antag)
COc1ccccc1N1CCN(S(=O)(=O)CCNC(=O)c2ccccc2Br)CC1	none
S=C(Nc1ccc(Cl)c(Cl)c1)NC1CCN(Cc2ccccc2)CC1	D1 antagonist -43, D3 antag -55, D1 agonist 47
COc1cc2c(cc1OC)CN(C(=O)CCOc1ccccc1C)CC2	none
CCN(CC(=O)Nc1c(F)cccc1F)C(=O)Cc1ccc2c(c1)OCCO2	none
CCCCCCCC(=O)N1c2ccccc2NC(=O)C1CC(=O)Nc1ccc(C(=O)O)cc1 (stereo unspecified)	none
CC1=C(C(=O)Nc2ccccc2)C(c2ccco2)C(C#N)=C(SCc2ccccc2)N1 (stereo unspecified)	none (no result: DRD3 agonist, D3 antag)
CCN1CC=C2C(C#N)=C(N)C(C#N)(C#N)C(c3cc(Cl)ccc3Cl)C2C1 (stereo unspecified)	D3 antag -90
Cn1cnnc1SCC(=O)c1c(N)n(Cc2ccccc2)c(=O)n(C)c1=O	D1 antagonist -60
C[C@H](NC(=O)c1nc[nH]c1C(=O)N[C@H](C)c1ccccc1)C(=O)OC(C)(C)C	none
Cc1cccc(Oc2nc3c(c(=O)n(C)c(=O)n3C)n2C)c1C	none (no result: D3 antag)
C[C@]12c3[nH]c4ccc(Cl)cc4c3CCN1C(=O)[C@@H](CC(=O)NCC13CC4CC(CC(C4)C1)C3)C[C@@H]2C(=O)N1CCCCC1	none (no result: D1 potentiator, D1 antagonist, D1 agonist)
Cn1cc(CNCc2cn(C)nc2-c2ccc(C3CCCCC3)cc2)cn1	D1 antagonist -38
COc1ccc(/C=N/OCC(=O)NC(c2ccccc2)c2ccccc2)c(OC)c1	none
N#C/C(=C\c1ccc(N2CCOCC2)o1)C(=O)NC1CCCCC1	D1 agonist 69
COc1cc(/C=C2\SC(=S)N(NC(=O)c3ccc(O)cc3)C2=O)ccc1O	D1 agonist 124
COc1ccc(CCNCC(O)COc2cccc(C)c2)cc1OC (stereo unspecified)	none (no result: D1 potentiator, D1 antagonist, D3 antag, D1 agonist)
Cn1c(=O)c2cc(NC(=O)CCc3cccnc3)ccc2n1Cc1ccc(F)cc1	none (no result: D1 potentiator, D1 antagonist, D1 agonist)
NC(=O)C1c2ccccc2CCc2ccccc21	none (no result: D1 potentiator, D1 antagonist, D3 antag, D1 agonist)
O=C(N/N=C/C=C\c1ccccc1[N+](=O)[O-])c1cccs1	D3 antag -64
CCC(C)NCC(O)COCc1ccc(Cl)cc1 (stereo unspecified)	D1 agonist 36.2
Cc1c(C(=O)N2CCC(C)CC2)c(S(=O)(=O)N(Cc2ccccc2)C(C)(C)C)c(C)n1C	none (no result: D3 antag)
CCc1ccc(C(=O)NC(Cc2c[nH]c3ccccc23)C(=O)OCC(=O)c2ccc(Br)cc2)cc1 (stereo unspecified)	none (no result: D3 antag)
Cc1cc2nc3s/c(=C/c4ccc(-c5ccccc5C(=O)O)o4)c(=O)n3c2cc1C	D1 antagonist -38, D1 agonist 142
COc1ccc(CCNc2ccncn2)cc1OC	DRD3 agonist 31.2
CS(=O)(=O)N(CC(=O)N1CCN(Cc2ccccc2)CC1)c1ccccc1Br	D3 antag -57.7
CC(C)Oc1ccccc1OCCCOc1cccc2cccnc12	D1 antagonist -48.4
Cc1ccc(S(=O)(=O)/C(C#N)=C/c2c(N3CCC(C(N)=O)CC3)nc3c(C)cccn3c2=O)cc1	D1 antagonist -47, D3 antag inconclusive
O=C(CSc1nnc(CNC(=O)c2cccs2)o1)Nc1ccc2c(c1)OCO2	D1 antagonist -36
COCCCNCCOCCOc1ccc(C)cc1Br	D3 antag inconclusive
CN(C)CCCN1c2ccccc2Sc2ccc(C(F)(F)F)cc21	D1 antagonist -79, D3 antag -97, D1 agonist 55
N#C/C(=C\c1ccc(N2CCOCC2)o1)C(=O)Nc1ccc(O)cc1	D3 antag inconclusive, D1 agonist 41.0
Cc1ccc(C23CC4CC(CC(CN)(C4)C2)C3)cc1	D1 agonist 42
O=C(NC(NNc1ccc([N+](=O)[O-])cc1)(C(F)(F)F)C(F)(F)F)c1ccc(Cl)cc1	D1 antagonist -54.2, D3 antag -74.2, D1 agonist 30.6
CCOc1ccccc1OCCCCN1CCCC1	D3 antag -63.4
S=c1[nH]ncn1/N=C/c1ccc(N2CCOCC2)cc1	D3 antag inconclusive
CCOC(=O)c1ccc(COC(=O)CNS(=O)(=O)c2ccccc2)cc1	D1 antagonist -33.1
CC(c1ccccc1)N1CCC(CNC(=S)Nc2cccc(Cl)c2)C1 (stereo unspecified)	D1 antagonist -53.6, D3 antag inconclusive, D1 agonist 45.1
COc1cccc(-c2cc(CNC(=O)[C@H]3O[C@@H](n4ccc(N)nc4=O)[C@H](O)[C@@H]3O)no2)c1	none (no result: D1 potentiator, D1 antagonist, D1 agonist)
CN1CCN(CC(O)(c2ccc(Cl)cc2)c2ccc(Cl)cc2)CC1	D1 antagonist -30
COc1ccccc1C(=O)COC(=O)COc1cccc2c1OC(C)(C)C2	D3 antag -65.6
CCOc1ccc(/C=C/C(=O)Nc2sc3c(c2C(=O)OC)C(C(=O)OC)CC3)cc1 (stereo unspecified)	none (no result: D3 antag)
CCCn1nc2cc(C(=O)NCc3ccc4c(c3)OCO4)ccc2c1OCC	none
COc1ccc([N+](=O)[O-])cc1NC(=O)c1ccccc1SC	D1 antagonist -43.5
COc1cccc(CNC(=O)CN(c2ccc(C(C)C)cc2)S(=O)(=O)c2c(C)n[nH]c2C)c1	none (no result: D3 antag)
COc1ccc(C(=O)c2cc3c(cc2[N+](=O)[O-])OCCO3)cc1	D1 antagonist -32
COC(=O)c1c(NC(=O)c2ccc(C)cc2)sc(Cc2ccccc2)c1C	D3 antag -65
CSC1=NCCN1C(=O)c1c(-c2c(F)cccc2Cl)noc1C	none
CCN(C(=O)COC(=O)Cc1cccc2ccccc12)C1CCS(=O)(=O)C1 (stereo unspecified)	none
CCOC(=O)C1(C)CCN1C(=O)c1cccc(OC)c1 (stereo unspecified)	none (no result: D1 potentiator, D1 antagonist, D1 agonist)
O=C1C2C(C(=O)N1/N=C/c1cc(Br)cc([N+](=O)[O-])c1O)C1C=CC2C12CC2 (stereo unspecified)	D1 antagonist -31, D3 antag -70
Cc1ccc2ccc(C(Nc3cccc(C(F)(F)F)c3)c3cccnc3)c(O)c2n1 (stereo unspecified)	D3 antag -127.5
CN(C)c1cccc(C(=O)Nc2ccc(S(=O)(=O)Nc3nccs3)cc2)c1	D3 antag inconclusive (no result: D1 potentiator, D1 antagonist, D1 agonist)
Cc1ccccc1NC(=O)c1oc2c(c1C)-c1nn(Cc3cccc(Cl)c3)cc1CC2	none (no result: D3 antag)

Source: PubChem
